LDHA inh = qHTS assay for inhibitors of human lactate dehydrogenase | purified LDHA, NADH/diaphorase-resazurin fluorescence; stronger effect = lower value | AID 1347041, 2019 | actives 0.15% (n = 480,000) | activity change, % (values are at about 110 or 230 µM); in the data active = activity change below about -30%; inconclusive = mostly about -25% to -30%;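 also: plate controls were DMSO wells for no effect and wells without enzyme for full effect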
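Enzyme activity of human lactate dehydrogenase 5 (2 nM; 0.06 mM NADH, 0.2 mM pyruvate, 5 min, RT) is measured via a resazurin/diaphorase fluorescence readout of residual NADH.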
Nrf2 activator = qHTS of Nrf2 Activators; AID 624171, 2012; AREc32 ARE-luciferase reporter (MCF7-derived line), luminescence, 24 h; actives 0.31% (n = 410,000); Potency, µM (top dose mostly 46.1 µM), without a hit: at the top dose activation, actives largely listed as activators; also: potency is read from the fitted curve at half-maximal effect; % of control where 0% means no effect; nearly all actives have a fitted effect of over 65% in size
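Nrf2 activation is followed as ARE-luciferase induction in the AREc32 line after one day of compound treatment; luminescence is read with Steady-Glo.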
A549 tox = Nrf2 qHTS screen for inhibitors: counterscreen for cytotoxicity | A549 ARE-Fluc cells, CellTiter-Fluor viability, 18-24 h | Potency, µM (top dose mostly 46 µM), for the others: top-dose activity change, negative = cytotoxicity, usual class: inhibitors | actives 0.16% (n = 390,000); also: potency is read from the fitted curve at half-maximal effect; % is scaled to controls: 0 for no effect and ±100 for the full control effect
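Cytotoxicity counterscreen: CellTiter-Fluor fluorescence was measured in A549 ARE_Fluc cells after 18-24 h of compound exposure in a concentration series. The subsequent BugLite luminescent read reports ARE-luciferase activity.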
12-LOX inh = Primary qHTS assay for inhibitors of human arachidonate 12S-lipoxygenase (ALOX12): Round 2; Polyunsaturated fatty acid lipoxygenase ALOX12 (Homo sapiens), P18054; purified 12hLO, xylenol orange hydroperoxide absorbance; Potency, µM (doses to about 108 µM), without a hit: top-dose activity change, negative = inhibition, usual class: inhibitors; actives 1.1% (n = 580,000); also: potency is read from the fitted curve at half-maximal effect; % is scaled to controls: 0 for no effect and ±100 for the full control effect
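Purified human 12hLO at 150 nM in 25 mM Hepes, 0.01% Triton X-100, pH 7.0, preincubated 15 min at room temperature with compound. Reaction started with 40 uM arachidonic acid, 30 min at room temperature. Hydroperoxide measured by Fe-xylenol orange, 573/405 nm absorbance ratio.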
Nrf2 inh = Nrf2 qHTS screen for inhibitors | A549 ARE-Fluc reporter, luciferase luminescence, 18-24 h | Potency, µM (titrated, usually from 46 µM), for the others: at the top dose activity change, negative = inhibition, hits mostly inhibitors | actives 2.1% (n = 360,000) | AID 504444, 2011; also: potency is read from the fitted curve at half-maximal effect; % is scaled to controls: 0 for no effect and ±100 for the full control effect; nearly all actives have a fitted effect of over 60% in size
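Reporter: ARE-Fluc in A549. Exposure: 18-24 h, 37 °C, 5% CO2, 5% FBS OPTI-MEM. Readouts: fluorescent cytotoxicity (CellTiter-Fluor), then luminescent Nrf2 signal after BugLite.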
mIDH1 inhibitor = qHTS for Inhibitors of mutant isocitrate dehydrogenase 1 (IDH1): qHTS; IDH1-R132H enzyme, NADPH consumption, diaphorase/resazurin fluorescence; Potency, µM (series often up to 76.6 µM), inactives show top-dose activity change, negative = inhibition, actives largely listed as inhibitors; actives 0.093% (n = 390,000); AID 602179, 2012; also: potency is read from the fitted curve at half-maximal effect; % is scaled to controls: 0 for no effect and ±100 for the full control effect; nearly all actives have a fitted effect of over 65% in size
Target sequence (O75874 whole entry R132H, stated change not applied): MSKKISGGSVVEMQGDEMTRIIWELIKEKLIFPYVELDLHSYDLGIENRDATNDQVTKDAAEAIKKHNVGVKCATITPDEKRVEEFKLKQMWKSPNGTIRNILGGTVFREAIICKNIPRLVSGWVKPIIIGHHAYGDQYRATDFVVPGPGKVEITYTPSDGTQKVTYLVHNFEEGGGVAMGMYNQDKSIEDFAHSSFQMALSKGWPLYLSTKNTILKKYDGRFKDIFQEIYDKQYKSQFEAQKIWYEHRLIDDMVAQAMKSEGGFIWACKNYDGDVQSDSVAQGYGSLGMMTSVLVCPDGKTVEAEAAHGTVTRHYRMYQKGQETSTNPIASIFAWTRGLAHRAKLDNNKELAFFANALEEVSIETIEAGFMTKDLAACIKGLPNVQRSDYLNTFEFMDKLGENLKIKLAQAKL
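IDH1-R132H (0.5 ug/mL dispensed) in pH 7.5 Tris buffer was preincubated 30 min with compound, then given a substrate mix of 0.016 mM NADPH and 2 mM alpha-KG for 80 min at room temperature; remaining NADPH was read by diaphorase/resazurin fluorescence.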
Numbers without * were called inactive; ? = inconclusive; . = not tested or not shown; ! = a repeat was not active. Shown are actives, neighbours in structure and some others; about 2.7% of the full set was active somewhere. Unless noted, calls follow the shape of the dose curve; as a rule, active = well fitted curve in the direction sought with a large enough effect; inconclusive = small, poorly fitted or top-dose-only effect, or another doubt; inactive = no such curve, though single readings can be large; an effect the other way counts as inactive or inconclusive.

SMILES | LDHA inh | Nrf2 activator | A549 tox | 12-LOX inh | Nrf2 inh | mIDH1 inhibitor
CC(C)N(C(=O)[C@H]1C[C@H](CC(=O)NCCC2=CCCCC2)C(=O)N2CCc3c([nH]c4ccc(Cl)cc34)[C@]12C)C(C)C | -10.5 | 0.4% | ? | -4.2% | 20.6µM* | 3.5%
CC(C(=O)NCCN1C(=O)S/C(=C\c2cccnc2)C1=O)N1C(=O)c2ccccc2C1=O (stereo not drawn) | 1.3 | 1.5% | 2.6% | -21.2% | -12.2% | -5.7%
Cn1nnnc1SCCNCc1ccccc1OCc1ccc(Cl)cc1Cl | -2.0 | -5.0% | -0.9% | -23.7% | 11.6µM* | -12.7%
Fc1ccc(-c2cnc(CSc3nnc(N4CCCC4)s3)o2)cc1 | 22.8 | . | . | -20.9% | . | .
COc1ccc(CNC(=O)c2cccc(S(=O)(=O)N3CCN(c4ccc(F)cc4)CC3)c2)cc1 | -4.9 | -0.3% | -8.4% | 4.0% | ? | 1.5%
COc1cccc(-c2noc(-c3ccc(NCCn4cccn4)nc3)n2)c1OC | . | . | . | 2.8% | . | .
COc1cccc(NC(=O)NCCCSC2CCCCC2)c1 | -4.2 | 0.2% | -2.7% | -6.9% | -24.9% | 0.1%
Cc1cc(C)cc(CCCCCCCCCCCC(=O)O)c1 | 0.1 | . | . | -3.1% | . | .
CSc1ccc(/C=N/Nc2cccc(Cl)c2)cc1 | ? | . | . | 1.41µM* | . | .
CN(Cc1nc2ccsc2c(=O)[nH]1)C(=O)c1cnn(-c2ccccc2)c1 | -1.4 | . | . | ? | . | .
CN1CCc2nc(SCc3ccc(Cl)cc3)c(C#N)c(-c3cccs3)c2C1 | 5.6 | 0.3% | 17.3% | 20µM* | -8.7% | -0.3%
Cc1ccc2nc(SC(C)C(=O)Nc3cccc([N+](=O)[O-])c3)[nH]c2c1 (stereo not drawn) | -2.2 | 6.5% | -14.9% | -13.7% | 20.6µM* | 3.1%
Cc1ccc(OCc2ccc(C(=O)Nc3c(C)nn(Cc4c(F)c(F)c(F)c(F)c4F)c3C)o2)c([N+](=O)[O-])c1 | 0.8 | 2.6% | -28.8% | ? | 8.2µM* | -1.9%
Cc1ccc(S(=O)(=O)c2cccc(S(=O)(=O)N3CCOCC3)c2)cc1S(=O)(=O)N1CCOCC1 | -0.1 | -0.5% | -9.5% | -10.0% | 15.1% | -1.8%
Cc1ccc(S(=O)(=O)N(C)S(=O)(=O)c2ccc(C)cc2)cc1 | 0.8 | 3.7% | 4.4% | -0.3% | 23.1µM* | 3.0%
Clc1ccc(COc2ccc(CNCC3CCNCC3)cc2)cc1 | -3.8 | . | . | ? | . | .
O=C(Cc1ccc(Cl)cc1)N1CCN(c2ccccc2O)CC1 | 13.8 | . | . | 31.6µM* | . | .
Cc1ccc(-c2cc(C(=O)NN3CCOCC3)c3cc(Br)ccc3n2)o1 | -8.6 | -0.4% | -10.4% | ? | ? | 2.4%
C1CCC(NCC2CCN(C3CC3)C2)C1 (stereo not drawn) | -5.3 | . | . | ? | . | .
Cc1cc(N2CCCCC2)nc2ccc(NC(=O)c3ccc(Br)o3)cc12 | -1.0 | -0.1% | ? | 42.2% | 20.6µM* | 9.0%
CC(=O)c1c(C)[nH]c(C(=O)OCC(=O)NCC(C)C)c1C | -3.3 | 2.2% | -13.6% | 0.5% | 10.3µM* | 8.1%
Oc1cccc2ccc(/C=C/c3cccs3)nc12 | 20.0 | 3.16µM* | -0.1% | ? | . | 9.2%
O=C(NCc1cccnc1)C(=O)NCC(c1ccco1)N1CCN(c2ccc(F)cc2)CC1 (stereo not drawn) | -0.6 | 1.8% | -5.2% | 5.5% | 20.6µM* | 2.2%
Cc1nnc(NC(=O)CCc2ccc(-c3ccc(C)c(C)c3)o2)s1 | 14.8 | . | . | -2.8% | . | .
O=S(=O)(Nc1cccc2cccnc12)c1ccc(S(=O)(=O)N2CCCC2)cc1 | 7.8 | ? | -10.3% | 19.4% | 5.17µM* | -1.5%
SMILES | LDHA inh | Nrf2 activator | A549 tox | 12-LOX inh | Nrf2 inh | mIDH1 inhibitor
CC(=O)N1CCC(NC[C@@H]2C=C(C)[C@H](Cc3nc4ccc(F)cc4[nH]3)C[C@H]2C(C)C)CC1 | . | . | . | 116.4% | . | .
Cc1ccc(NC(=O)CSc2nc(O)cc(=O)n2-c2ccc(C)cc2)cc1 | -2.2 | -0.3% | 1.4% | 2.24µM* | 7.1% | -3.6%
O=C(CCc1nnc2ccc(NCc3ccccc3Cl)nn12)Nc1cccnc1 | -5.6 | . | . | 23.3% | . | .
N#Cc1cccc(/C=C2\CSc3ccccc3C2=O)c1 | 3.4 | . | . | 39.8µM* | . | .
O=C(COC(=O)c1ccccc1C(=O)c1ccc(Cl)c([N+](=O)[O-])c1)NC1CCCCCC1 | -4.6 | -2.4% | ? | -47.3% | 20.6µM* | -3.2%
Cc1cc(C)cc(NC(=O)CSc2nc(=O)n(Cc3ccccn3)c3c2CCC3)c1 | -5.2 | 1.1% | -1.4% | -11.1% | . | -4.6%
Cc1cccc(/C=N/Nc2ccc(Cl)c(Cl)c2)c1 | 3.4 | . | . | 5.62µM* | . | .
Cn1c(=O)n(C)c2cc(NS(=O)(=O)c3ccc4c(c3)CCCC4)ccc21 | -0.9 | 26.1% | ? | ? | -40.8% | 6.6%
CCc1ccc(C(=O)COC(=O)c2cc([N+](=O)[O-])ccc2NCCO)cc1 | -3.5 | 3.1% | 14.6µM* | -10.4% | 7.31µM* | -4.8%
Cc1cccc(N2CCN(S(=O)(=O)c3cc(-c4cc(C)no4)ccc3C)CC2C)c1 (stereo not drawn) | -2.2 | -0.1% | -11.8% | 1.4% | 7.31µM* | 0.2%
COc1ccccc1CNCc1ccc(C)cc1 | -20.9 | -0.1% | -0.7% | 1µM* | 13.1% | 7.8%
C/C(=N/Nc1ccc(F)cc1F)c1ccccc1Br | 1.0 | . | . | 50.1µM* | . | .
CN(C(=O)CCc1ccsc1)C1CCCCC1 | -5.8 | . | . | -8.2% | . | .
COc1ccc(C=O)cc1COc1ccccc1C=O | 0.8 | . | . | 16.1% | . | .
Cc1ccccc1CCN1CCCC(CN(C)C(=O)c2cc3ccccc3[nH]2)C1 (stereo not drawn) | . | . | . | 48.4% | . | .
FC(F)(F)c1ccc(/C=N/Nc2cccc(Cl)c2)cc1 | 13.5 | . | . | ? | . | .
COc1ccc(C(=O)Nc2nc3ccccc3s2)c(OC)c1 | -5.4 | -1.6% | 4.3% | 38.3% | 7.31µM* | 11.8%
CC1(C)CC(C)(c2ccccc2)c2cccc(C(=O)O)c2N1 (stereo not drawn) | 2.1 | . | . | -59.0% | . | .
COc1cccc(/C=C(/C#N)C(=O)c2c(Cl)cccc2Cl)c1OC | 7.6 | . | . | 20µM* | . | .
Nc1c(Cl)cc(N=Nc2ccccc2)cc1Cl | 0.1 | 6.31µM* | -9.8% | -2.6% | ? | -3.6%
COc1ccc(-n2cccc2/C=C2/NC(=O)N(c3cccc(Cl)c3)C2=O)cc1 | -14.7 | 0.7% | -1.2% | ? | 0.9% | 2.1%
Cc1ccnc(SCC(=O)c2ccc(Br)cc2)c1C#N | -1.3 | 2.24µM* | 15.4% | -5.0% | ? | 8.2%
CC1CCN(S(=O)(=O)c2ccc3c4c2CC(=O)N4CC(C)S3)CC1 (stereo not drawn) | 8.1 | 9.6% | -8.3% | 2.0% | 20.6µM* | -15.8%
O=C(O)c1csc(N/N=C/c2ccc(Br)cc2)n1 | -0.3 | 0.5% | -2.9% | 35.5µM* | -8.3% | 0.8%
Cc1nc([C@@H]2CN(S(=O)(=O)C(C)C)C[C@H]2C(N)=O)n[nH]1 | . | . | . | 50.1µM* | . | .
